Most compounds without a hit are left out; they make up all but 11% or so of the library.
hNpr1 antagonist – antagonists of human natriuretic peptide receptor Npr1; P16066; AID 1347048; 76,000 compounds, 1.6% hits; HEK293 hNpr1 GloSensor cGMP, ANP-stimulated luminescence; Potency, µM (series often up to 46.3 µM), without a hit: at the top dose activity change, negative = inhibition, hits mostly inhibitors; calls by dose curve; note: nearly all actives have a fitted effect of over 60% in size
Target sequence (P16066 whole entry, looked up): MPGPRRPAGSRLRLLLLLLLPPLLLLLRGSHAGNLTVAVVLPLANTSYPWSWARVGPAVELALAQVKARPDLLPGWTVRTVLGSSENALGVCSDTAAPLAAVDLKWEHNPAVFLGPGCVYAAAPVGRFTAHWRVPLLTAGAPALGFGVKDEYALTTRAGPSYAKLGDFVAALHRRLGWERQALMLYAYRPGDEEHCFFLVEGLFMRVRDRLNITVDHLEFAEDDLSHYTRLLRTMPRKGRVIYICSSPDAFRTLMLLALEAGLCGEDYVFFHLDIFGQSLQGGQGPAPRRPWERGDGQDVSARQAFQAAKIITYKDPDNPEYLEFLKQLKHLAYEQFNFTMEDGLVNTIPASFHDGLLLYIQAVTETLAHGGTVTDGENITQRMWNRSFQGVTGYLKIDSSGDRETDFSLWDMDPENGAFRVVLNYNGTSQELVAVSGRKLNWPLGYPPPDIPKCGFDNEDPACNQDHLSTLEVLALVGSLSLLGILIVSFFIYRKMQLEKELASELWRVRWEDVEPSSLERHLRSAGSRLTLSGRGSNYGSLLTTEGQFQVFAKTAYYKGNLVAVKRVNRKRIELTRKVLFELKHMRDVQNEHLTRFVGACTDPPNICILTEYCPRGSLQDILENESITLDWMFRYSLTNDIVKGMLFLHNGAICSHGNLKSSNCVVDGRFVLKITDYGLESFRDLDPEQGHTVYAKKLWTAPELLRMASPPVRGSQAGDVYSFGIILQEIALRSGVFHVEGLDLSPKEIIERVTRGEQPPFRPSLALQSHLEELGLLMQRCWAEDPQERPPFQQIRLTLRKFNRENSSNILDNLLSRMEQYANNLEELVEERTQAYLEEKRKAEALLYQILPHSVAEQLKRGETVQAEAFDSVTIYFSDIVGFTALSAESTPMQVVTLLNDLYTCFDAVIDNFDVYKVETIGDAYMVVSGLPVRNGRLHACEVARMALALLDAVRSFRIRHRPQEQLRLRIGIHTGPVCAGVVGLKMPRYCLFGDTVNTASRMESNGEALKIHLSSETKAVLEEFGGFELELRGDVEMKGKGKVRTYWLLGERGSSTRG
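Compound pre-incubated 30 min at room temperature on GloSensor-loaded HEK293 cells stably carrying hNpr1 and the pGS-40F cGMP biosensor. Stimulation uses hNppA at 0.1 nM final; luminescence is taken at baseline and 20 min post-agonist.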
HEK cytotox – cytotoxic compounds in HEK 293 cells. 94,000 compounds, 6.6% hits. HEK 293 viability, ATP luminescence (CellTiter-Glo), 48-72 h. Potency, µM (doses to about 115 µM), for the others: at the highest dose activity change, negative = cytotoxicity, most hits filed as inhibitors; note: nearly all actives have a fitted effect of over 60% in size
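Cells seeded first (HEK 293, 250 cells/well), then compound added by pintool. Incubation ran 48 or 72 hr at 37 degree Celsius. CellTiter-Glo was added and luminescence imaged after 10 min at room temperature.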
FLuc inh – blocks purified firefly luciferase enzyme activity | P08659 | purified P. pyralis luciferase, luminescence, biochemical | Potency, µM (doses to about 115 µM), hits mostly inhibitors | 76,000 compounds, 2.5% hits | AID 1347043; note: nearly all actives have a fitted effect of over 65% in size
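Biochemical qHTS: compound (6-point titration) added to 10uM D-luciferin plus 10uM ATP in Tris acetate pH 7.5 buffer with Mg, Tween-20 and BSA, then purified enzyme at 10nM; light output imaged.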
3T3 cytotox – cytotoxic compounds in NIH 3T3 cells. 94,000 compounds, 4.3% hits. Potency, µM (series often up to 96.7 µM), without a hit: at the highest dose activity change, negative = cytotoxicity, usual class: inhibitors. NIH 3T3 viability, CellTiter-Glo ATP luminescence, 48-72 h. AID 1345082; note: nearly all actives have a fitted effect of over 55% in size
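Cells were seeded at 400 per well, treated with pin-transferred compound, and kept 48 or 72 hr at 37 °C before CellTiter-Glo addition and luminescence imaging of cellular ATP.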
The depositor's hits bear a star; [ ] = dose if it differs, or a comment. Unless noted, calls come from the whole dose curve; as a rule, active = well fitted curve in the direction sought with a large enough effect; inconclusive = small, poorly fitted or top-dose-only effect, or another doubt; inactive = no such curve, though single readings can be large; an effect the other way counts as inactive or inconclusive. % is set by controls: 0 for no effect and ±100 for the full control effect; potency is the fitted concentration of half-maximal effect.

What do the screens show for `CC(C)CNC(=O)c1ccc2c(c1)NC(C)(COc1ccc3[nH]ccc3c1)CO2` (stereo not given)?
hNpr1 antagonist: -17%[70.6 µM]; HEK cytotox: inconclusive; FLuc inh: inactive; 3T3 cytotox: 89µM*

What do the screens show for `COc1cccc(-c2ccc(CN3CCCC3C(=O)N3CCC(C#N)CC3)cc2)c1` (stereo not given)?
HEK cytotox: -22%; 3T3 cytotox: inconclusive

What do the screens show for `CC(C)c1ccc(-n2cc(CN3CCCC(O)(CN(C)C)C3)cn2)cc1` (stereo not given)?
hNpr1 antagonist: 3%; HEK cytotox: 22µM*; FLuc inh: inconclusive; 3T3 cytotox: inconclusive

What do the screens show for `O=C([C@H]1CCCN1[S+](=O)([O-])c1cccs1)N1CCC(N2CCOC2=O)CC1`?
HEK cytotox: inactive; 3T3 cytotox: 1%

What do the screens show for `CCOC(=O)[C@H]1C[C@]2(CCCCNC2=O)N(C(=O)c2cccc(OC)c2)[C@H]1c1ccco1`?
HEK cytotox: -13%; 3T3 cytotox: inconclusive

How did CN(C)Cc1ccc(-c2cc3c(ccn3Cc3ccncc3)c(N3CCOCC3)n2)cc1 do in these assays?
hNpr1 antagonist: -1%[70.6 µM]; HEK cytotox: 100µM*; FLuc inh: inactive; 3T3 cytotox: inconclusive

How did COc1ccc(-c2cn3cc(C(=O)NCCO)nc3c(=O)n2CC2CC2)c(F)c1 do in these assays?
hNpr1 antagonist: 4%; HEK cytotox: inconclusive; FLuc inh: inactive; 3T3 cytotox: -14%

What do the screens show for `Cc1cc(C)n(CCC(=O)N2CCC(CCOc3ccc(F)cc3)C2)n1` (stereo not given)?
hNpr1 antagonist: inconclusive; HEK cytotox: 79µM*; FLuc inh: inactive; 3T3 cytotox: -22%

How did Cc1nn(-c2cccc(Br)c2)c(C)c1[C@@H]1C=C[C@@H](NCc2cccc(C#N)c2)C1 do in these assays?
hNpr1 antagonist: -20%; HEK cytotox: inconclusive; FLuc inh: 40µM*; 3T3 cytotox: inconclusive

How did COc1ccc(C(=O)N2CCC3(CC2)N=C(c2ccc(C)cc2)NO3)cc1 do in these assays?
hNpr1 antagonist: -28%; HEK cytotox: inconclusive; FLuc inh: inconclusive; 3T3 cytotox: -7%

Results for CCNC(=O)C1CCN(C(=O)c2ccc3nc(-c4ccccc4)cn3c2)C1 (stereo not given) ?
hNpr1 antagonist: -1%; HEK cytotox: -2%; FLuc inh: 35µM*; 3T3 cytotox: inactive

Results for O=C(c1cc(Cl)ccc1F)N1CCCC(n2cc(-c3nc(-c4ccccc4)no3)nn2)C1 (stereo not given) ?
hNpr1 antagonist: 16µM*; HEK cytotox: 32µM*; FLuc inh: inconclusive; 3T3 cytotox: inconclusive

Results for COc1ccc(-c2cccc(C(=O)N3CCN(C(=O)Cc4ccccc4)CC3)c2)nn1 ?
HEK cytotox: -4%; 3T3 cytotox: -30%

How did CN1C(=O)CO[C@@H](C(=O)N2CCN(c3ccccc3)CC2)[C@@H]1c1ccccc1 do in these assays?
HEK cytotox: -4%; 3T3 cytotox: -5%

How did O=C1Cc2c(-c3cccc4ccccc34)n[nH]c2CN1CCc1ccncc1 do in these assays?
hNpr1 antagonist: -5%[70.6 µM]; HEK cytotox: 79µM*; FLuc inh: inactive; 3T3 cytotox: inconclusive

Results for CCOc1ccccc1C(=O)N1CCCC2(C1)NC(=O)N(Cc1ccc(Cl)cc1)C2=O (stereo not given) ?
hNpr1 antagonist: -23%; HEK cytotox: 79µM*; FLuc inh: inactive; 3T3 cytotox: inconclusive

Results for Cc1ccc(C(=O)NC2CCCN(c3cc(-c4ccc(F)cc4)[nH]n3)C2)cn1 (stereo not given) ?
hNpr1 antagonist: -2%; HEK cytotox: 20µM*; FLuc inh: inconclusive; 3T3 cytotox: -26%

What do the screens show for `COc1ccc(-c2cc3c(=O)n(CCNC(=O)Cc4ccsc4)ccn3n2)cc1`?
hNpr1 antagonist: -21%; HEK cytotox: inconclusive; FLuc inh: 11µM*; 3T3 cytotox: inconclusive

What do the screens show for `Cc1nn(-c2ccccc2)c2c1C(C)N(C1CCCN(C(=O)C3CC3)C1)C2=O` (stereo not given)?
HEK cytotox: -2%; 3T3 cytotox: -11%

How did COCCOC1CCN(C(=O)c2sc(C)nc2C)CC1 do in these assays?
hNpr1 antagonist: 7%; HEK cytotox: 0%; FLuc inh: 35µM*; 3T3 cytotox: 3%

What do the screens show for `COCCNC(=O)c1ccc(-c2ccc(N3CCCCC3)nc2)cc1`?
hNpr1 antagonist: -1%; HEK cytotox: inconclusive; FLuc inh: inconclusive; 3T3 cytotox: -12%

What do the screens show for `CCOC(=O)[C@H]1C[C@]2(CCCCN(C)C2=O)N(C(=O)c2cc(C)oc2C)[C@H]1c1ccco1`?
HEK cytotox: inconclusive; 3T3 cytotox: -27%

What do the screens show for `CC1(C(=O)NC2CCOCC2)CN(Cc2ccccc2)Cc2ccc(Nc3ccccc3)nc21` (stereo not given)?
hNpr1 antagonist: -13%; HEK cytotox: inconclusive; FLuc inh: inactive; 3T3 cytotox: 32µM*

How did Cc1ccc(C(=O)N2CCCC(n3cc(-c4nc(-c5ccccc5)no4)nn3)C2)cc1 (stereo not given) do in these assays?
hNpr1 antagonist: 0%; HEK cytotox: inconclusive; FLuc inh: inconclusive; 3T3 cytotox: inconclusive

What do the screens show for `COc1ccccc1NC(=O)c1c(C)oc2c1CN(Cc1ccc(F)cc1)CC2`?
hNpr1 antagonist: -1%; HEK cytotox: inconclusive; FLuc inh: inactive; 3T3 cytotox: -24%

How did Cc1cc(C)cc(NC(=O)c2ccc3c(c2)N(C)C2CCCCCN2C3=O)c1 (stereo not given) do in these assays?
hNpr1 antagonist: 0%; HEK cytotox: inconclusive; FLuc inh: inactive; 3T3 cytotox: -25%

How did Cc1ccc(C(=O)N2CCCN(c3ccc4nnc(C5CC5)n4n3)CC2)cc1 do in these assays?
HEK cytotox: -13%; 3T3 cytotox: -21%

What do the screens show for `O=C(CC[C@@H]1CNC(=O)[C@@H]2C[C@H](NCc3ccccn3)CN12)NCc1ccc(F)cc1`?
hNpr1 antagonist: 3%[70.6 µM]; HEK cytotox: inconclusive; FLuc inh: inactive; 3T3 cytotox: inconclusive

How did Cc1noc(-c2ccc3c(c2)OCO3)c1C(=O)NCCc1cccc(Cl)c1 do in these assays?
hNpr1 antagonist: -15%; HEK cytotox: inconclusive; FLuc inh: inactive; 3T3 cytotox: inconclusive

How did Cc1cc(C(=O)N2C[C@H](C(N)=O)[C@H]3c4ccccc4N(CC4CC4)C(=O)[C@]32C)c(C)o1 do in these assays?
HEK cytotox: inconclusive; 3T3 cytotox: -28%[46.1 µM]

Results for CN(Cc1cccnc1)Cc1nc(C2(O)CCN(Cc3ccccc3C(F)(F)F)CC2)cs1 ?
hNpr1 antagonist: -21%; HEK cytotox: 45µM*; FLuc inh: inactive; 3T3 cytotox: inconclusive

What do the screens show for `Cc1nn(-c2ccc(F)cc2)c(Oc2ccccc2F)c1CCC(=O)NCc1ccco1`?
hNpr1 antagonist: -19%; HEK cytotox: inconclusive; FLuc inh: inactive; 3T3 cytotox: 35µM*

How did CCc1nc(NC(=O)C2CC(=O)N(c3n[nH]c4cccc(F)c34)C2)sc1C (stereo not given) do in these assays?
hNpr1 antagonist: 1%; HEK cytotox: inconclusive; FLuc inh: inactive; 3T3 cytotox: -25%

What do the screens show for `Cc1ccc(C(=O)N2CCN(c3cc(-c4cccs4)[nH]n3)CC2)cc1`?
hNpr1 antagonist: -1%; HEK cytotox: inconclusive; FLuc inh: inactive; 3T3 cytotox: 13µM*

How did O=C(CCC(F)(F)F)N1CCC(CCC(=O)N2CCC(Cc3ccccc3)CC2)CC1 do in these assays?
hNpr1 antagonist: inconclusive; HEK cytotox: inconclusive; FLuc inh: inactive; 3T3 cytotox: inconclusive

Screening data from PubChem.
